Measured values published in PubChem BioAssay (NCI).
Where “and” joins values, the source holds several entries; their conditions need not be identical. Equal entries are not always repeated. The panel holds about 83,000 compounds, 20% with a hit somewhere; the sample as a whole holds those more often.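 Cells were grown in 96-well plates and exposed to the test compound at a single concentration for 48 hours; results are reported as percent growth, with values below 10 considered active.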 Calls of active or inactive are those of the source.

These compounds were tested on MDA-MB-468 breast (assay: NCI-60 one-dose screen, 48 h (100 = growth as untreated, 0 = no growth, -100 = all killed)). Conditions: 10 µM unless noted.

| Compound | growth |
| --- | --- |
| OCc1ccc2c(c1)OCO2 | 97.6% (inactive) |
| CC(C)CCC[C@@H](C)[C@H]1CC[C@H]2[C@@H]3CC=C4C[C@@H](OC(=O)Cc5ccc(N(CCCl)CCCl)cc5)CC[C@]4(C)[C@H]3CC[C@]12C | 107% (inactive) |
| Cc1ccc(C(Cc2ccccc2)NCCO)cc1 (stereo not given) | 96.7% (inactive) |
| Cc1c2cc(Cl)c3ccccc3c2c[n+]2ccccc12 | -71.5% (active) |
| CCCOC(=O)N[C@H]1CCc2c(Br)c(OC)c(OC)c(OC)c2-c2ccc(SC)c(=O)cc21 | -14.2% (active) |
| CCOc1c(Cl)cc(CNC(C)C(O)c2ccccc2)cc1OC (stereo not given) | 32.5% (inactive) |
| O=S(OO)c1cc(Cl)c(O)c(Cl)c1 (stereo not given) | 112% (inactive) |
| COC(=O)CCC1=C(C)c2cc3[n-]c(cc4nc(cc5[n-]c(cc1n2)c(CCC(=O)OC)c5C)C=C4C)cc3C.[Cd+2] | 81.6% (inactive) |
| Cn1cc(-c2csc(-c3cn(CCN4CCOCC4)c4ccccc34)n2)c2cccnc21 | 63.3% (inactive) |
| CC[PH+](CC)CC.O=COC1OC([S-])C(OC=O)C(OC=O)C1OC=O.[Au+] (stereo not given) | -78.8% (active) |
| CCCC[C@H](NC(=O)[C@H]1CCCCN1C)C(=O)N(C)[C@H](C[C@@H](OC(C)=O)c1nc(C(=O)N[C@@H](Cc2ccccc2)C[C@H](C)C(=O)OCC)cs1)C(C)C | 31.2% (inactive) |
| C/C(=C\c1cc(C(F)(F)F)nn1CCNC(=O)OC(C)(C)C)[C@@H]1C[C@@H]2O[C@]2(C)CCC[C@H](C)[C@H](O)[C@@H](C)C(=O)C(C)(C)[C@@H](O)CC(=O)O1 | 58.6% (inactive) |
| O=C(O)CC(Br)C(=O)CBr (stereo not given) | 105% (inactive) |
| O=C(C(=O)N1CCCC1)c1cn(CCCCCn2cc(C(=O)C(=O)N3CCCC3)c3ccccc32)c2ccccc12 | 91% (inactive) |
| COC(=O)[C@@H](C)C[C@H](Cc1ccccc1)NC(=O)c1csc([C@@H](C[C@H](C(C)C)N(C)C(=O)C2(NC(=O)[C@H]3CCCCN3C)CC2)OC(C)=O)n1 | -4.03% (active) |
| CCC(C)(C)O | 104% (inactive) |
| COc1ccc2c(c1)C1(C)CCN(C)CC(C1)C2O (stereo not given) | 101% (inactive) |
| Cc1cc(C)c(C[N+](C)(C)C)c(C)c1C | 16.1% (inactive) |

| Compound | growth |
| --- | --- |
| CC(=O)OC1CCC2C3CCC4=C/C(=N/OC(=O)c5ccc(N(CCCl)CCCl)cc5)CCC4(C)C3CC(C)C12 (stereo not given) | 67.2% (inactive) |
| COC1=CC(=O)O[C@@H](/C=C/c2ccc3c(c2)OCO3)C1 | 103% (inactive) |
| CN(C)c1ccc([N+](=O)[O-])c([N+](=O)[O-])c1 | 110% (inactive) and 95.6% (inactive) |
| CCN(CC)CCOc1c(C(C)C)cccc1C(C)C | 88.1% (inactive) |
| COc1ccc(O)c2c(=O)c3c(OC)cc4c(c3oc12)[C@@H]1C=CO[C@@H]1O4 | -63.2% (active) |
| COC(=O)[C@@H](C)C[C@H](Cc1ccccc1)NC(=O)c1cccc([C@@H](C[C@H](C(C)C)N(C)C(=O)[C@@H](NC(=O)[C@H]2CCCCN2C)C(C)C)OC(C)=O)n1 | 10.1% (inactive) |
| CC(=O)OC1C(OC/C2=C/C3[C@@H](C(C)C)CC=C(C)[C@@H]3CC(OC(=O)/C=C/c3cn(C)cn3)[C@]3(C)C=C[C@@]2(O)O3)OCC(O)C1O (stereo not given in full) | -19.2% (active) |
| N#C[Se]CCN1C(=O)C2C(C1=O)[C@H]1C=C[C@@H]2S1 (stereo not given in full) | -19.7% (active) |
| Cc1cccc(N2CCN(C(C)C#N)CC2)c1 (stereo not given) | 100% (inactive) |
| O=C1OCC2=C1C(c1ccccc1)c1cc3c(cc1N2)OCO3 (stereo not given) | -9.05% (active) |
| C[C@@H]1C[C@@H]([C@H](O)CC2CC(=O)NC(=O)C2)C(=O)[C@@H](C)C1 | 9.5% (active) |
| CN1CC(=O)N(O)C1(C)c1cccnc1 (stereo not given) | 94.8% (inactive) |
| CC[C@H](C)[C@H](NC(=O)c1cccn1C)C(=O)N(C)[C@H](C[C@@H](OC(C)=O)c1nc(C(=O)N[C@@H](Cc2ccccc2)C[C@H](C)C(=O)OC)cs1)C(C)C | 25.9% (inactive) |
| CCCCOCCOP(=O)(OCCOCCCC)OCCOCCCC | 91.5% (inactive) |
| CC12CCC(O)CC1=CCC1C2CCC2(C)C(O)CCC12 (stereo not given) | 99.4% (inactive) |
| Cc1cc[c-]cc1.Fc1c[c-]c(-c2ccccn2)c(F)c1.[Pt+2].c1ccc([PH+](c2ccccc2)c2ccccn2)cc1 | 51% (inactive) |
| CN(C)C(=O)Oc1ccccc1 | 113% (inactive) |
